# Source: PubChem (National Center for Advancing Translational Sciences (NCATS))
# Pf Dd2 growth: blocks in vitro growth of P. falciparum Dd2. 120,000 compounds, 4.3% hits. Potency, µM (highest dose often 28.9 µM), usual class: inhibitors. P. falciparum Dd2 growth, SYBR Green, 72 h; active = well fitted inhibition curve with a large enough effect; note: nearly all actives have a fitted effect of over 65% in size
#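 Infected erythrocytes (Dd2, 0.3% parasitemia, 2.5% hematocrit final) are added to compound in RPMI-1640/Albumax II medium, grown 72 h at 37C in low oxygen, then lysed with saponin/Triton-X containing SYBR Green and read by fluorescence.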
# A number is an active result; i = inactive; [ ] = another dose, or the depositor's remark. Shown is part of a subset that was picked to be rich in hits.
SMILES,Pf Dd2 growth
O=C(Cc1c[nH]c2ncc(-c3ccccc3F)cc12)NCc1cccnc1,i
CCOc1ccccc1CNC(=O)CSc1nnc(C)c2c(C)n(-c3ccccc3)nc12,i
Cc1cccc(NC(=O)c2c(Br)sc3c2CCCC3)c1,i
FC1(F)C[C@@H](c2nc(C3CC3)no2)N(Cc2ccco2)C1,i
COc1ccc(CNC(=O)C[C@@H]2C[C@H]3O[C@H](CNC4CCCC4)[C@@H](O)[C@H]3O2)cc1,i
CO[C@H]1[C@H](NC(=O)c2cc(C3CC3)[nH]n2)c2ccccc2C12CCNCC2,i
COc1cccc(CC(=O)N2CCCn3nc(C)c(-c4cccnc4N4CCOCC4)c32)c1,i
CN1C[C@@H](NS(=O)(=O)c2ccccc2)C[C@H]1c1nc(-c2cnccn2)no1,i
CCC(Nc1ccc(-c2nc(-c3ccco3)no2)cc1[N+](=O)[O-])c1ccccc1 (stereo not given),10µM
O=C(NC[C@H]1Cn2ccnc2CO1)NC1CCCCC1,i
CC#CCn1cc2c3c(cccc31)[C@H](CC(C)C)N[C@H](C(=O)NCc1cccs1)C2,i
COc1ccc(-c2nnc([C@H]3CCN(C(=O)c4ccc(OC)c(OC)c4)C3)o2)cc1,i
COC(=O)c1ccc2nc(C[C@@H]3C[C@@H](C(C)C)[C@H](CNC(=O)CN(C)C)C=C3C)[nH]c2c1,i
O=C(CS(=O)(=O)c1ccccc1)N[C@H]1CCN2C(=O)[C@H](Cc3ccc(F)cc3)NC(=O)[C@@H]2C1,i
CC(=O)Nc1ccc(CN2CC3(C2)C(=O)N(Cc2ccc(C)o2)C(=O)[C@@H]2C[C@@H](O)CN23)cc1,i
COc1ncccc1CNC[C@H]1O[C@@H]2C[C@@H](CC(=O)NCc3nccn3C)O[C@@H]2[C@@H]1O,i
CC1CCN(S(=O)(=O)c2ccc3c(c2)oc(=O)n3CC(=O)NCc2ccc(F)cc2)CC1,5.62µM
O=C(Cn1nc2c(cc1=O)CCCC2)N1CCN(Cc2ccccc2Cl)CC1,i
COc1ccccc1NC(=O)CSc1nc(-c2ccc(C)cc2)nc2c1Cc1c(CO)cnc(C)c1O2,i
COc1cc(OC)c(C(=O)N2CC[C@H](CO)[C@@H](O)C2)cc1OC,i
Cc1cccc(NC(=O)c2sc3nc4c(cc3c2N)CN(C(C)C)CC4)c1,11.2µM
O=C1NC(C(=O)NCC2CC2)Cn2cccc21 (stereo not given),i
N#Cc1ccc(CN2CCn3c(nnc3C3CCCNC3)C2)cc1 (stereo not given),i
O=C1NC(=NC2CCCCC2)C2(CCN(Cc3cccnc3)C2)N1c1cccnc1 (stereo not given),i
COc1ccc(CN2CCC3(CC2)CNC(=O)c2ccccc2O3)cc1,i
SMILES,Pf Dd2 growth
CN(C)Cc1ccc(-c2cc(-c3ccc(=O)[nH]c3)c3cncn3c2)cc1,i
COC[C@@H]1CN(Cc2cc(Cl)ccc2F)C[C@H]1C(N)=O,i
COc1ccccc1C(=O)NCc1ccc2c(c1)CCN2C(=O)c1cccc(C)c1,i
CN1c2cc(C(=O)NCc3ccccc3)ccc2C(=O)N2CCCCC21 (stereo not given),i
CC(=O)N1CCN(c2nc3c(s2)CC(C(=O)NCCC2CCN(C)CC2)CC3)CC1 (stereo not given),i
COc1ccc(-n2cc(-c3ccc4c(c3)OCO4)n(CC(=O)Nc3cccc(C)c3)c2=O)cc1,13µM
O=C(Nc1ccccc1)N1CCC2(CCCCO2)CC1,i
Cc1ccc2nc(-c3ccccc3O)c(Nc3ccccc3C)n2c1,1.41µM
O=C(c1cccnc1)N1CC[C@H](c2nnc(Cc3ccccc3)o2)C1,i
O=C(N[C@@H]1CCC[C@@H]1C(=O)NCC1CCCCC1)c1ccncc1,i
COc1ccc(CC(=O)N2CC[C@@H](CC(=O)O)[C@@H](CC3=NCCc4cc(OC)c(OC)cc43)C2)cc1,i
C#CCNC(=O)C1CN(Cc2ccccc2)C(=O)N1 (stereo not given),i
CC1Oc2ccc(NC(=O)Cc3ccc(F)cc3)cc2CN(Cc2ccc(Cl)cc2)C1=O (stereo not given),10µM
Cc1cc(C)n2nc(-c3ccc(Cl)cc3)nc2n1,i
Cc1cc(C)cc(C(=O)NC2CCN(c3cc(-c4ccccc4)[nH]n3)C2)c1 (stereo not given),i
COc1cccc(CCC(=O)N2CCC(CC(=O)NC3CC3)C2)c1 (stereo not given),i
COc1ccccc1N1CCN(c2ncc3c(n2)CCN(Cc2ccccc2F)C3)CC1,i[5.79 µM]
O=C(CCc1nc2ccccc2s1)N[C@@H]1CCOC[C@H]1OCCO,i
Cc1ccc(OCCSc2nc3ccc(NC(=O)c4ccc(F)cc4)cc3s2)cc1,i
COc1ccc(-c2cnc(NC(=O)Cc3ccccc3)c3c2CCO3)cn1,i
COc1ccc(-c2nn(-c3ccccc3C)cc2CN2CCCN(C)CC2)cc1F,7.9µM
Cc1cccc(NC(=O)C(=O)NCC(c2cccnc2)N2CCN(Cc3ccccc3)CC2)c1 (stereo not given),7.9µM
COc1cccc(C(=O)N2CCC3(CC2)N(C)C(=O)CS3(=O)=O)c1,i
Cc1cc(C(=O)N[C@H](C)c2onc(-c3cccnc3)c2C(=O)O)nn1C,i
O=C(NC1CCN(c2cc(-c3ccc(F)cc3)[nH]n2)CC1)c1cccnc1,i
SMILES,Pf Dd2 growth
N[C@H]1CN(S(=O)(=O)c2ccc(OC(F)F)cc2)C[C@@H]1C1CC1,5.62µM
Cc1cc(OCC(O)CN2CCN(c3cccc(Cl)c3)CC2)ccc1Cl (stereo not given),i
Cc1ccc2c(c1)c(=O)c(C(=O)c1ccccc1)cn2Cc1ccccc1F,13µM
COc1ccc(-c2noc([C@@H]3C[C@H](NC(=O)COCC(=O)O)CN3C)n2)cc1,i
CCn1cc(S(=O)(=O)N2CCC(Oc3ccc(-c4noc(COC)n4)cc3)C2)cn1 (stereo not given),i[5.79 µM]
CCc1nc2c(c(-c3ccc(Cl)cc3)n1)CCN([S+](=O)([O-])c1cccc(OC)c1)CC2,13µM
O=C(c1ccco1)N1CCN(c2ncncc2-c2nc(-c3ccccc3)no2)CC1,4µM
CCN1CCN(Cc2c(O)ccc3c(C)c(-c4ccc(OC)cc4)c(=O)oc23)CC1,5.01µM
CSc1ccc(CCNC(=O)c2ccc3c(c2)c(C)c(C)n3Cc2ccc(F)cc2)cc1,i
Cn1nccc1C(=O)NC1CCN(c2cc(-c3ccccc3)[nH]n2)CC1,i
COC(=O)CN1C(=O)[C@@H]2C[C@@H](O)CN2C2(CN(CC3CC3)C2)C1=O,i
COc1cccc(CN2CCc3nnc([C@@H]4C[C@@H](O)CN4C)n3CC2)c1,i
COc1ccc(S(=O)(=O)N[C@H]2C[C@@H](c3nc(-c4ccc(OC(F)(F)F)cc4)no3)N(C)C2)cc1,i
O=C(Cc1cccc(F)c1)NCc1nnc2c(-c3nc(C4CC4)no3)cccn12,i
CN(C)c1ccc(CN2CCC3(Cc4ccccc4NC3=O)C2)cc1 (stereo not given),10µM
CCOC(=O)c1sc(NC(=O)C2CC(=O)N(c3n[nH]c4ccccc34)C2)nc1C (stereo not given),i
Cn1c(=O)n([C@H]2CCCN(C(=O)c3cnccn3)C2)c2ncccc21,i
CS(=O)(=O)c1ccc(CN2CCOC[C@H]2c2ncc(-c3ccc(F)cc3F)[nH]2)cc1,i
CC(C)C(=O)N1CCC(CC(=O)NCc2ccccc2)C1 (stereo not given),i
c1ccc(Cn2ccnc2C2CCN(c3ncnc4ccsc34)CC2)nc1,i
CN1CC(=O)N(C2CCCNC2)Cc2c(NCCOc3ccccc3)ncnc21 (stereo not given),i
COc1ccc(NC(=O)NC[C@H]2O[C@H](Cc3cc(-c4cccc(O)c4)on3)CC[C@@H]2O)cc1,i
